Molecules are shown by their SMILES. Inconclusive results are not listed. Entries that show only a call come without a potency. The source made the active and inactive calls. Calls follow the shape of the dose curve; as a rule, active = well fitted curve in the direction sought with a large enough effect; inconclusive = small, poorly fitted or top-dose-only effect, or another doubt; inactive = no such curve, though single readings can be large; an effect the other way counts as inactive or inconclusive. Starred links: 1 amine or outer side, 2 acyl side, 3 side chain; linkers in the order of their positions; H or OH if unused. Positions of bridges follow the written chain, without caps; N, C: chain ends. Bridge positions count the residues as written; N and C are the ends. Non-standard residues stand in square brackets, D forms with d. Square brackets hold non-standard residues; d marks the D form. Residues, ends and D or L forms follow the SMILES beside them. Peptide text beside a SMILES is read from it. * marks the point of attachment. *: point of attachment. Ileψ(thiazoline)Cys = CC[C@H](C)[C@H](N)C1=N[C@H](C(=O)*)CS1; X1 = NC1=N[C@@H](O)C[C@@H]([C@@H](N[*:1])C(=O)[*:2])N1; ΔAla(Z-3-ureido) = NC(=O)N/C=C(\N)C(=O)O; d(aIle) = CC[C@H](C)[C@@H](N)C(=O)O; β3hOrn = NCCC[C@H](N)CC(=O)*; dOrn = NCCC[C@@H](N)C(=O)O; Dap = NC[C@H](N)C(=O)O

Chain of Ubiquitin carboxyl-terminal hydrolase 1 (Homo sapiens) (O94782 whole entry, looked up): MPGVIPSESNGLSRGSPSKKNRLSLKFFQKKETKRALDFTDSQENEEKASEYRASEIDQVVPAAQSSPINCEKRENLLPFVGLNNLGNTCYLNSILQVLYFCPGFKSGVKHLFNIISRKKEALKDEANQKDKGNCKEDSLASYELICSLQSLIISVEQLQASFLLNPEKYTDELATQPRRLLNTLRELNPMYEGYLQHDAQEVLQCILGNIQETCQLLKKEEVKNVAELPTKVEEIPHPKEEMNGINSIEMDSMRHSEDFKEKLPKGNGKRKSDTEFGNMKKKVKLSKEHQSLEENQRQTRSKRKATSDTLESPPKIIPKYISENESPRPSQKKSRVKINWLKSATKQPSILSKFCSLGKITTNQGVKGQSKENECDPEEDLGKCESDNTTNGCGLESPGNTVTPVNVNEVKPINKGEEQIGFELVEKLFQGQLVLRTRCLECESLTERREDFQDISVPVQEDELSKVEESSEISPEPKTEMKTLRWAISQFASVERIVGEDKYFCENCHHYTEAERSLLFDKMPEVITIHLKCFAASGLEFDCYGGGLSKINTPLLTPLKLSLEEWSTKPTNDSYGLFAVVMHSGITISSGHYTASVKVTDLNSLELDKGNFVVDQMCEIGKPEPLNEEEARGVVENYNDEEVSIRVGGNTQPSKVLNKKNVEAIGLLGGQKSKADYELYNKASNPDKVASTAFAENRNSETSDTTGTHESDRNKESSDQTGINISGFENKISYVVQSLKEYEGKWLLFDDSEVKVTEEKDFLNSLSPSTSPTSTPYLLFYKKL
Chain of ATP-dependent 6-phosphofructokinase (Trypanosoma brucei brucei) (O15648 whole entry, looked up): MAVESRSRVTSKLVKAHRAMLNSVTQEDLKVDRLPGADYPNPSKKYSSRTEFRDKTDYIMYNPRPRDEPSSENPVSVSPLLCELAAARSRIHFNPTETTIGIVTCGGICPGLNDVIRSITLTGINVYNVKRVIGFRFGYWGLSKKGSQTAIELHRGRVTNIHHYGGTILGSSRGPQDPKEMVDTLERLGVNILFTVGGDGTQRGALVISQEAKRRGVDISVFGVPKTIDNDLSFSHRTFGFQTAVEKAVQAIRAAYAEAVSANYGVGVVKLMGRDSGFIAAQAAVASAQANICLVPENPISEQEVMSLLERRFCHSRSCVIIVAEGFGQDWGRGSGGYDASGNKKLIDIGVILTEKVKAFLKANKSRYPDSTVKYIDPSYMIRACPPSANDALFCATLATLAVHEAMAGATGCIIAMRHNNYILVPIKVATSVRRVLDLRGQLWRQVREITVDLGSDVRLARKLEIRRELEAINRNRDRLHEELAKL

One assay has as its target ATP-dependent 6-phosphofructokinase (Trypanosoma brucei brucei) (UniProt O15648). As to the kind of experiment: qHTS Assay to Find Inhibitors of T. brucei phosphofructokinase: hit validation (AID 492961).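 Also: luminescence reports ADP formed as PFK phosphorylates fructose-6-phosphate with ATP.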 Conditions: T. brucei PFK, ADP-Glo luminescence; series mostly up to 24.3 µM. Summed up:
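PFK 1.25 nM, F6P 0.5 mM, ATP 0.1 mM, MgCl2 5 mM, 0.1 M TEA pH 8.0, Tween20 0.01%, BSA 0.1%; 45 min RT. ADP-Glo two-step detection, luminescence. qHTS titration; curve fitting with curve-class categorization.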
Regarding `CN(C/C=C\c1ccccc1)Cc1cccc2ccccc12`, the result was inactive.
As to `CCN(CCCCOC(=O)c1ccc(OC)c(OC)c1)[C@@H](C)Cc1ccc(OC)cc1`, the call was inactive.
Regarding `CC1(C)[C@@H](OC(=O)CCC(=O)O)CC[C@@]2(C)[C@H]1CC[C@@]1(C)[C@H]2C(=O)C=C2[C@H]3C[C@](C)(C(=O)O)CC[C@]3(C)CC[C@@]21C`, the call was inactive.
Still for that read-out and setting: to `CCOC(=O)O[C@@H](C)OC(=O)[C@@H]1N2C(=O)[C@@H](NC(=O)[C@@H](N)c3ccccc3)[C@H]2SC1(C)C` belongs “inactive”; to `Cc1ccsc1/C=C\C1=NCCCN1C`, “inactive”.
Turning to `Cc1cccc(CN2CCN([C@@H](c3ccccc3)c3ccc(Cl)cc3)CC2)c1`, the molecule was classed as inactive.
In the case of `C#C[C@]1(O)CC[C@@H]2[C@H]3CCC4=CCCC[C@@H]4[C@@H]3CC[C@@]21C`, the outcome was inactive.
Turning to `CCN(CC)CCOC(=O)[C@@H](Cc1cccc2ccccc12)C[C@@H]1CCCO1`, the call was inactive.
The same measure, in the same setting: to `Clc1ccc([C@H](Cn2ccnc2)OCc2c(Cl)cccc2Cl)c(Cl)c1` belongs “inactive”.
With `C[C@@H](CNC1CCCCC1)OC(=O)c1ccccc1`, the outcome was inactive.

Another assay addresses Ubiquitin carboxyl-terminal hydrolase 1 (Homo sapiens) (UniProt O94782). As to the kind of experiment: Inhibitors of USP1/UAF1: Pilot qHTS (AID 504865).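 Also: rhodamine fluorescence freed from ubiquitin-rhodamine substrate followed over time; top concentration of the series differs between compounds; nearly all actives have a fitted effect of over 35% in size.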 As to conditions: purified USP1/UAF1, Ub-rhodamine cleavage fluorescence; series mostly up to 114 µM. Summed up: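 USP1/UAF1 complex at 1 nM preincubated 15 min at room temperature with compound, then Ub-Rho substrate added at 150 nM final. Fluorescence (480/540 nm) read kinetically in 50 mM HEPES pH 7.8, 0.5 mM EDTA, 1 mM TCEP, 0.1 mg/ml BSA, 0.01% Tween-20.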
In general terms: qHTS replaces the single test concentration by a dilution series.
Turning to `CC[C@]1(c2ccccc2)NC(=O)N(C)C1=O`, the Potency result is “inactive”.
For `CN1CCO[C@H](c2ccccc2)c2ccccc2C1`, the Potency result was “inactive”.
On the same count and under the same terms, to `C[C@H](CCC(=O)O)[C@H]1CC[C@@H]2[C@@H]3[C@@H](O)C[C@H]4C[C@@H](O)CC[C@@]4(C)[C@H]3CC[C@@]21C` belongs “inactive”; to `CN(C/C=C\c1ccccc1)Cc1cccc2ccccc12`, “inactive”.
Take `C[N+]1(C)CC[C@@H](OC(=O)[C@@](O)(c2ccccc2)C2CCCC2)C1`: the Potency entry is “inactive”.
The same measure, in the same setting: to `CCN(CCCCOC(=O)c1ccc(OC)c(OC)c1)[C@@H](C)Cc1ccc(OC)cc1` belongs “inactive”; to `C[C@H](NCCC(c1ccccc1)c1ccccc1)c1ccccc1`, “inactive”.
Consider `C[C@H](C(=O)O)c1cccc(Oc2ccccc2)c1`, for which the Potency result was “inactive”.
On the same count and under the same terms, to `NCCC[C@H](N)CC(=O)N[C@H]1CNC(=O)[C@@H]([C@@H]2C[C@H](O)N=C(N)N2)NC(=O)/C(=C/NC(N)=O)NC(=O)[C@@H](CO)NC(=O)[C@@H](CO)NC1=O` (β3hOrn-[Dap][dS][dS][ΔAla(Z-3-ureido)][X1]; lactam 1-C) belongs “inactive”.
For `CC1(C)[C@@H](OC(=O)CCC(=O)O)CC[C@@]2(C)[C@H]1CC[C@@]1(C)[C@H]2C(=O)C=C2[C@H]3C[C@](C)(C(=O)O)CC[C@]3(C)CC[C@@]21C`, the Potency entry was “inactive”.
The same measure, in the same setting: to `CCOC(=O)O[C@@H](C)OC(=O)[C@@H]1N2C(=O)[C@@H](NC(=O)[C@@H](N)c3ccccc3)[C@H]2SC1(C)C` belongs “inactive”; to `C#C[C@@]1(OC(C)=O)CC[C@@H]2[C@@H]3CCC4=C[C@@H](OC(C)=O)CC[C@H]4[C@H]3CC[C@]21C`, “inactive”; to `COc1ccc(CNc2ncncc2-c2ccccc2CN(C)C)c(OC)c1`, “inactive”.
Same read-out and setting: to `Nc1nc(=S)c2ncn([C@H]3O[C@@H](CO)[C@@H](O)[C@@H]3O)c2[nH]1` belongs “inactive”.
Still for that read-out and setting: to `CC[C@H](C)[C@H](N)C1=N[C@H](C(=O)N[C@@H](CC(C)C)C(=O)N[C@@H](CCC(=O)O)C(=O)N[C@@H](C(=O)N[C@H]2CCCCNC(=O)[C@@H](CC(N)=O)NC(=O)[C@@H](CC(=O)O)NC(=O)[C@@H](Cc3cnc[nH]3)NC(=O)[C@@H](Cc3ccccc3)NC(=O)[C@@H]([C@@H](C)CC)NC(=O)[C@@H](CCCN)NC2=O)[C@@H](C)CC)CS1` ({Ileψ(thiazoline)Cys}-LE[d(aIle)]K[dOrn][d(aIle)][dF][dH][dD][dN]; lactam 4-C) belongs “inactive”; to `CC1(C)S[C@@H]2[C@H](NC(=O)[C@@H](N)c3ccc(O)cc3)C(=O)N2[C@H]1C(=O)O`, “inactive”.
Turning to `C[C@H](CCC(=O)O)[C@H]1CC[C@@H]2[C@H]3[C@@H](CC[C@@]21C)[C@]1(C)CC[C@H](O)C[C@@H]1C[C@@H]3O`, the Potency entry was “inactive”.
`O=C(O)[C@@H](O)[C@@H](O)[C@@H](O[C@H]1O[C@@H](CO)[C@@H](O)[C@@H](O)[C@@H]1O)[C@@H](O)CO`: the Potency entry is “inactive”.
Same read-out and setting: to `O=C(N[C@@H](CO)[C@@H](O)c1ccc([N+](=O)[O-])cc1)C(Cl)Cl` belongs “inactive”; to `CN(C)CCO[C@@H](c1ccc(Cl)cc1)c1ccccn1`, “inactive”.
Still for that read-out and setting: to `CCN(CC)CCOC(=O)[C@@H](Cc1cccc2ccccc12)C[C@@H]1CCCO1` belongs “inactive”.
As to `C[C@@H](CNC1CCCCC1)OC(=O)c1ccccc1`, the Potency result was “inactive”.
In the case of `CC[C@H](CO)NCCN[C@@H](CC)CO`, the Potency entry is “inactive”.
The same measure, in the same setting: to `CC[N+]1(C)[C@@H]2CC[C@H]1CC(OC(=O)[C@H]1CC[C@@](C(=O)OC3C[C@H]4CC[C@@H](C3)[N+]4(C)CC)(c3ccccc3)c3ccccc31)C2` (some centres undefined) belongs “inactive”.

For the origin of these results see PubChem BioAssay (NCATS).
